Screening data (PubChem BioAssay)
D3 antag – blocks the human D3 dopamine receptor | D3R cells, DiscoveRx beta-arrestin luminescence, antagonist mode; stronger effect = lower value | 360,000 tested, 2.5% active | max response, negative = inhibition, % | P35462; in the data active = max response below about -50%; inconclusive = no clear call, values can overlap the other calls; also: % is scaled to controls: 0 for no effect and ±100 for the full control effect
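Cells expressing the human receptor were seeded at 1500 cells/well, incubated overnight at 37 degrees C in 5% CO2, then exposed to library compounds with dopamine controls for 90 minutes at 37 degrees C before luminescent detection.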
D3 ag – activates the human D3 dopamine receptor; max activation, %; 410,000 tested, 0.58% active; P35462; D3R DiscoveRx beta-arrestin cells, luminescence, 90 min; AID 652048; in the data active = max activation above about 30%; also: 0% is about no effect
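Agonist-mode cell screen: cells plated at 1500/well and incubated overnight at 37 °C, then exposed to library compounds for 90 min at 37 °C. Detection reagent was added for 30–60 min at room temperature, and luminescence was read.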
RGS4 inhibitor – inhibitors of human regulator of G protein signaling 4; 390,000 tested, 0.039% active; Potency, µM (doses to about 114 µM), without a hit: top-dose activity change, negative = inhibition, actives largely listed as inhibitors; Transcreener GDP fluorescence polarization, RGS4-accelerated GTP hydrolysis; AID 504845; P49798; also: potency is read from the fitted curve at half-maximal effect; % is scaled to controls: 0 for no effect and ±100 for the full control effect; nearly all actives have a fitted effect of over 75% in size
Target sequence (P49798 whole entry, looked up): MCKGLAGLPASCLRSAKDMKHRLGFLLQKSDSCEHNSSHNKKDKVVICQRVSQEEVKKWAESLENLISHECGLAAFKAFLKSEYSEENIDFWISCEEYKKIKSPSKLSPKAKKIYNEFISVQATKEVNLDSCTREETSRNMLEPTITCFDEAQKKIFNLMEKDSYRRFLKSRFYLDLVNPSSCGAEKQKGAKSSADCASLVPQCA
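MLSMR compounds (23 nl, pin-transferred) preincubated 10 min at room temperature with a 500nM (2x) first reagent, then RGS4 at 900nM (2x) plus Transcreener GDP mix added; fluorescence polarization (620/688 nm) read before and after 90 min at 30 °C.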
B2AR arrestin – recruits beta-arrestin to the human beta2-adrenergic receptor. Potency, µM (titrated, usually from 46.1 µM), for inactives: at the top dose activation, most hits filed as activators. 330,000 tested, 0.02% active. beta-arrestin recruitment to beta2AR, cell-based reporter. P07550;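 also: potency is read from the fitted curve at half-maximal effect; 0% = DMSO controls and full agonism = EC100 isoproterenol or metaproterenol; nearly all actives have a fitted effect of over 65% in size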
Target sequence (P07550 whole entry, looked up): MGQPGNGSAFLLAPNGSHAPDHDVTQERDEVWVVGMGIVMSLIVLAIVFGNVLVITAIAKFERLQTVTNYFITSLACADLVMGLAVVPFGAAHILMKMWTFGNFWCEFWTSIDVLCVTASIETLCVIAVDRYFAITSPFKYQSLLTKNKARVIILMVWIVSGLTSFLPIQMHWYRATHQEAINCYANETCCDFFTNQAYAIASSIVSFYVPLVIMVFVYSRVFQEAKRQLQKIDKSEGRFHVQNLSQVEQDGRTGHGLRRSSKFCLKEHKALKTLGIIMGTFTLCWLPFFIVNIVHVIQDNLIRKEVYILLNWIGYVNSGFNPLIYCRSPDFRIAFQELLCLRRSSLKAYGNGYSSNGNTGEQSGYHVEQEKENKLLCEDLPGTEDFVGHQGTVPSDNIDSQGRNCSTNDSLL
BRCA1 expr act – increases BRCA1 expression | MCF7-BRCA1-FFLuc reporter, luminescence, 48 h; response scale: scaled: vehicle 0%, 10 µM genistein 100% | Potency, µM (doses to about 46.1 µM), inactives show top-dose activation, usual class: activators | 380,000 tested, 1.1% active; also: potency is read from the fitted curve at half-maximal effect; nearly all actives have a fitted effect of over 80% in size
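Reporter cells (MCF7, BRCA1 promoter-firefly luciferase) received library compounds across a concentration series for 48 h. End-point luminescence was measured and concentration-effect curves derived after normalization.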
PTHR1 ag – activates the human parathyroid hormone receptor PTHR1 | HEK293 GP2 PTHR1 cells, GloSensor cAMP luminescence, 1 h | Potency, µM (titrated, usually from 115 µM), inactives show top-dose activation, most hits filed as activators | 410,000 tested, 0.075% active | AID 743266; also: potency is read from the fitted curve at half-maximal effect; nearly all actives have a fitted effect of over 55% in size
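HEK-293-derived GP2 cells expressing PTHR1 and a GloSensor cAMP reporter, 3,000/well, plated overnight, given luciferin plus IBMX (each 0.5 mM as added) for 1 h at 37 °C, then compound for 1 h at 37 °C. Luminescence was read after 15 min at room temperature.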
The depositor's hits bear a star; i = inactive; ? = inconclusive; / = no result given; ! = not active in a repeat; [ ] = remark or other dose. Compounds with a hit are over-represented: about 3.7% of the library has one in this group of screens. Unless noted, calls follow the shape of the dose curve; as a rule, active = well fitted curve in the direction sought with a large enough effect; inconclusive = small, poorly fitted or top-dose-only effect, or another doubt; inactive = no such curve, though single readings can be large; an effect the other way counts as inactive or inconclusive.

SMILES	D3 antag	D3 ag	RGS4 inhibitor	B2AR arrestin	BRCA1 expr act	PTHR1 ag
CCOCC(=O)Nc1c(C(=O)Nc2ccc3c(c2)OCCO3)oc2ccccc12	27.6	1.9	-0.8%	0.3%	2µM*	-6.4%
COc1cc2c(cc1OC)CN(Cc1cccs1)CC2	-54.2*	-12.1	-2.5%	-0.2%	-1.2%	i
Cn1c(CO)cnc1SCC(=O)c1ccc(Br)cc1	4.2	6.2	-28.2%	-1.1%	43.5%	-20.6%
O=S(=O)(Nc1cccnc1)c1ccc(Cl)c(C(F)(F)F)c1	-51.3*	-1.8	15.4%	/	1.1%	-60.9%[57.5 µM]
O=C(Nc1ccccc1)N1CCOCC1	19.9	-0.3	24.5%	-0.8%	4.0%	-5.9%
O=C1OCCC1Sc1nnc(-c2cccnc2)n1-c1ccccc1F (stereo not drawn)	-7.7	-9.1	23.8%	0.4%	0.0%	i
O=C(N/N=C/c1cc(Cl)cc([N+](=O)[O-])c1O)c1cccc(S(=O)(=O)N2CCOCC2)c1	-93.0*	-36.8	-8.7%	0.5%	-85.9%	i
COc1ccccc1Nc1nc2ccccc2n1C	-1.2	-5.8	1.8%	0.0%	4.47µM*	-42.8%
COC(=O)c1cc(=O)nc2scc(C)n12	-17.4	-5.3	-2.2%	-0.7%	-6.5%	i
COc1ccc2sc(-c3ccc(SC)cc3)c(C#CC(C)(C)O)c2c1	24.0	10.3	-2.3%	-0.7%	-57.6%	5.7%
Cn1c(SCC(=O)c2ccccc2)nnc1-c1cccs1	9.1	-1.9	-37.0%	0.0%	10µM*	-28.0%
CCNc1nc(-c2ccc(Cl)cc2)cs1	16.2	-6.9	-41.8%	-0.7%	2.82µM*	-29.2%[57.5 µM]
Clc1cccc(OCCN2CCNCC2)c1	-20.6	26.4	-17.7%	-0.1%	21.5%	i
CC(C)CN(C(=O)CSc1nnc(-c2cccs2)n1C1CC1)C1CCS(=O)(=O)C1 (stereo not drawn)	-25.4	-3.4	/	/	-7.8%	i
Cc1ccc(N=C(NOCc2ccc(Cl)cc2Cl)c2nonc2N)c(C)c1	-0.2	-14.9	5.8%	-0.1%	-18.8%	i
COc1ccccc1N1CCN(S(=O)(=O)CCNC(=O)COc2ccccc2F)CC1	/	-4.0	-38.8%	/	/	-5.0%
Cc1cccc(C)c1NC(=O)C(c1ccc(C#N)cc1)n1c(=O)c(-c2cc3ccccc3[nH]2)nc2ccccc21 (stereo not drawn)	19.1	0.7	/	/	/	-41.3%
CC(=O)c1c(COC(=O)c2ccccc2)nc2ccccc2[n+]1[O-]	30.0	2.0	8.8%	0.2%	1.6%	i
COc1ccc(C(C#N)N2CCCCCC2)cc1OC (stereo not drawn)	21.4	5.0	7.4%	0.4%	3.3%	i
NC(N)=N/N=C/c1cc([N+](=O)[O-])ccc1O	-10.4	-4.8	4.8%	0.2%	-5.6%	-11.5%
CCOC(=O)C1CCCN(C/C=C/c2ccccc2[N+](=O)[O-])C1 (stereo not drawn)	-64.0*	-30.0	-11.8%	0.5%	3.5%	i
CC1CCCN(CCSc2ccc(Cl)cc2)C1 (stereo not drawn)	?	-13.3	-26.7%	-0.4%	2.5%	-23.5%
CC(C)(C)NCCCCOc1ccccc1F	-23.0	-27.0	42.4%	-0.2%	3.0%	9.7%
COc1cccc(NC(=O)CSc2cc(C)[nH]c(=O)n2)c1	/	3.1	0.0%	/	13.0%	-34.3%
COc1ccc2sc(-c3ccc(N(C)C)cc3)c(C#Cc3cncn3C)c2c1	234.1	83.0*	-11.0%	0.2%	-22.2%	-23.1%
SMILES	D3 antag	D3 ag	RGS4 inhibitor	B2AR arrestin	BRCA1 expr act	PTHR1 ag
CCc1ccccc1NC(=O)Nc1cccn(Cc2ccc(F)cc2)c1=O	-22.9	-8.8	-16.3%[56.9 µM]	-1.3%	-22.6%	-13.3%
Cc1sc(=NC(=O)c2ccco2)n(C)c1-c1ccc(Cl)cc1	-12.9	0.5	-7.7%	-0.1%	6.31µM*	-12.1%
CCOC(=O)c1c(CSc2ccc(CC)cc2)oc2ccc(O)c(CN(C)C)c12	-64.3*	-7.6	-5.6%	-0.2%	-45.8%	-11.5%
Nc1n[nH]c2ccccc12	7.9	23.7	-3.2%	0.0%	-4.5%	-25.2%
COc1cc(C2C(C#N)=C(N)OC3=C2C(=O)CC(C)(C)C3)cc2c1OCO2 (stereo not drawn)	14.2	-8.7	13.6%	/	11.5%	i
CCOc1ccc2nc(N3CCCC(C(=O)N4CCN(CC)CC4)C3)sc2c1 (stereo not drawn)	-64.7*	-2.1	-3.0%	-0.4%	-8.7%	i
Cc1cc(OCCN2CCOCC2)ccc1Cl	-23.8	2.1	-16.4%	4.9%	12.6µM*	-17.1%
COc1cccc(OCC(O)CN2CCC(C)CC2)c1 (stereo not drawn)	11.0	-30.8	-16.4%	-0.5%	-4.9%	i
CC1CCC(NC(=O)c2cc3c(s2)CCCC3)CC1 (stereo not drawn)	3.9	-14.7	-14.8%	-0.2%	3.98µM*	-10.5%
O=S(=O)(c1ccccc1)N1CCN(C2CCN(Cc3ccccc3)CC2)CC1	?	-13.8	13.0%	-0.2%	-16.6%	?
COc1ccc(-c2cc(C(F)(F)F)nc(S(=O)(=O)CCCC(=O)Nc3cccc(O)c3)n2)cc1OC	-52.9*	-22.1	?	-0.1%	-91.1%	-24.0%
Cc1c(C(=O)N2CCN(S(C)(=O)=O)CC2)oc2ccccc12	-21.8	-2.5	20.1%	0.0%	34.4%	27.3%
CCCn1c(/C=C/c2ccccc2)nc2ccccc21	21.6	30.7*!	19.3%	-0.1%	20.8%	-24.2%
CC1(C(=O)OCC(=O)c2c[nH]c3ccccc23)CC1(Cl)Cl (stereo not drawn)	9.0	1.7	4.1%	0.5%	8.91µM*	-48.6%
Cc1ccc(C)c(N2CCN(C(=O)CCc3nc(-c4ccccc4C(F)(F)F)no3)CC2)c1	108.2	38.7*	8.6%	-0.3%	65.9%	-44.5%
CCn1c(C(=O)NCc2cccc(Br)c2)cc2oc3ccccc3c21	/	-9.6	-14.0%	/	/	-29.1%
O=C(NC1CCCc2c1cnn2-c1ccc(F)cc1F)c1csnn1 (stereo not drawn)	-1.7	-5.8	-31.5%	0.0%	-22.3%	-63.0%
